Experimental findings from the supplement of paper PMC11219838 are described below.

Molecules are shown by their SMILES. A number with no mark means an inactive call.

The test deals with Ditylenchus dipsaci. Kind of test: proportion of mobile D. dipsaci (mixed stage) relative to DMSO control (fraction of DMSO control); higher = more viable, less nematicidal, active = 0.86 or less; extreme values may be limits of the assay. As to conditions: 60 µM; 5 days; temperature: 20 °C. The essentials: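 The worms, D. dipsaci raised on pea plants in Gamborg B-5 agar, were recovered through a filter funnel into water. Each well of a 96-well plate then held about 20 of them in distilled water plus pinned compound at 60 µM final (0.6% v/v DMSO), and the sealed plates were shaken at 200 rpm at 20 °C for 5 days. Following addition of 2 µL 1 M NaOH, mobile worms were counted by microscopy, and mobility was expressed against DMSO controls as the average of two biological replicates.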
Turning to `COc1ccccc1-c1nnc(SCC(=O)Nc2ccc(F)cc2)o1`, the “proportion of mobile D. dipsaci” value is 1.
To `Cc1cc(Cl)ccc1OCc1nc(-c2ccncc2)no1` belongs 1; to `COc1cccc(NC(=O)c2ccccc2-c2nc(-c3ccc(F)cc3)no2)c1`, 1; to `Cc1cc(OCc2nc(-c3ccccn3)no2)ccc1Cl`, 1.
With `N#Cc1ccc(CSc2nnc(-c3ccco3)o2)cc1`, the “proportion of mobile D. dipsaci” value was 1.
For the compound `Cc1cc(OCc2nc(-c3ccncc3)no2)ccc1Cl`, the “proportion of mobile D. dipsaci” value is 1.
For `CCc1ccc(NC(=O)CSc2nnc(-c3ccc(Cl)cc3Cl)o2)cc1`, the “proportion of mobile D. dipsaci” value was 1.
With `Brc1ccc(-c2noc(-c3ccco3)n2)o1`, the “proportion of mobile D. dipsaci” value was 1.
Consider `Brc1cccc(-c2nc(-c3ccncc3)no2)c1`, for which the “proportion of mobile D. dipsaci” value is 1.
In the case of `CC1CC(C)CN(C(=O)CSc2nnc(-c3cccc(Cl)c3)o2)C1` (stereo not drawn), the “proportion of mobile D. dipsaci” value was 1.
Consider `O=C(CSc1nnc(-c2ccc(Cl)cc2)o1)NC1CC2CCC1C2` (stereo not drawn), for which the “proportion of mobile D. dipsaci” value was 1.
For the compound `O=C(CSc1nnc(-c2cccc(Br)c2)o1)Nc1ccccn1`, the “proportion of mobile D. dipsaci” value was 1.
On to `CCOc1cc(-c2nc(-c3cc4ccccc4nc3OC)no2)cc(OCC)c1OCC`, for which the “proportion of mobile D. dipsaci” value is 1.
Consider `O=C(Nc1ccccc1-c1nc(-c2ccncc2)no1)c1ccc(Cl)cc1`, for which the “proportion of mobile D. dipsaci” value is 1.
To `COc1ccc(-c2nc(-c3ccc(Cl)cc3)no2)cc1` belongs 1; to `COc1ccc(Cl)cc1-c1nc(-c2ccccc2C)no1`, 1.
In the case of `O=C(CSc1nnc(-c2ccccc2)o1)NC1CC2CCC1C2` (stereo not drawn), the “proportion of mobile D. dipsaci” value was 1.
For `COc1ccc(-c2noc(-c3cccc(F)c3)n2)cc1`, the “proportion of mobile D. dipsaci” value is 1.
On to `Cc1cc(Br)ccc1OCc1nc(-c2ccccn2)no1`, for which the “proportion of mobile D. dipsaci” value was 1.
`Fc1ccc(-c2nc(-c3cccc(C(F)(F)F)c3)no2)cc1`: the “proportion of mobile D. dipsaci” value was 1.
Turning to `O=C(Nc1cccc(-c2noc(-c3cccnc3)n2)c1)c1cccs1`, the “proportion of mobile D. dipsaci” value is 1.
For the compound `Cc1ccccc1CSc1nnc(-c2ccco2)o1`, the “proportion of mobile D. dipsaci” value was 1.
For the compound `c1ccc(OCc2nc(-c3cccs3)no2)cc1`, the “proportion of mobile D. dipsaci” value was 1.
To `Cc1ccccc1-c1nc(-c2cccc(NC(=O)c3cccs3)c2)no1` belongs 1; to `Cc1ccc(CSc2nnc(-c3ccco3)o2)c(C)c1`, 1.
Take `CCCCC(=O)Nc1ccccc1-c1nc(-c2ccncc2)no1`: the “proportion of mobile D. dipsaci” value was 1.
`Clc1ccccc1-c1noc(-c2cccnc2)n1`: the “proportion of mobile D. dipsaci” value is 1.
With `Clc1ccc(OCc2nc(-c3ccc(Br)o3)no2)cc1`, the “proportion of mobile D. dipsaci” value was 1.
`O=C(CSc1nnc(-c2ccco2)o1)Nc1cccc(Cl)c1Cl`: the “proportion of mobile D. dipsaci” value is 1.
On to `O=C(Nc1ccc(-c2noc(-c3ccccn3)n2)cc1)c1cccc(Cl)c1`, for which the “proportion of mobile D. dipsaci” value was 1.
The result for `Fc1cccc(Cl)c1CSc1nnc(-c2ccccc2Cl)o1` reads 1; that for `Cc1ccccc1OCc1nc(-c2cccc(NC(=O)c3ccco3)c2)no1`, 1.
For the compound `COc1ccc(-c2noc(COc3ccc(Cl)cc3Cl)n2)cc1`, the “proportion of mobile D. dipsaci” value is 1.
The result for `Cc1c(C(=O)CSc2nnc(-c3ccccc3)o2)c2ccccc2n1C` reads 1.
`Ic1ccc(-c2nc(-c3cccnc3)no2)cc1`: the “proportion of mobile D. dipsaci” value is 1.
Consider `CCCC(=O)Nc1ccccc1-c1nc(-c2ccccn2)no1`, for which the “proportion of mobile D. dipsaci” value was 1.
Consider `Cc1cc(C)cc(OCc2nc(-c3ccccc3Cl)no2)c1`, for which the “proportion of mobile D. dipsaci” value is 1.
The result for `COc1ccc(Cl)cc1-c1noc(COc2ccccc2C)n1` reads 1.
